aSyn 5UTR act: Activators via SNCA 5'UTR binding, MLPCN | alpha-synuclein 5'UTR reporter, activators screen | activity score, % (tested at 7.5 µM), hits read low | 300,000 compounds, 7.1% hits | AID 1814, 2009; in the data active = activity score below about -60%
An asterisk follows results filed as active. The list is a sample of the results.

SMILES | aSyn 5UTR act
CCOc1ccc(NCc2nc3ccccc3n2CCOc2ccccc2)cc1 | -66.7*
COC(=O)c1cnc(Oc2ccc(NC(=O)NC(=O)c3c(OC)cccc3OC)cc2)cc1C(F)(F)F | 74.5
O=C(Nc1ccc2oc(-c3ccccc3)nc2c1)c1ccc2c(c1)OCCO2 | -65.9*
C/C(=N/NC(=O)c1cccs1)c1cccs1 | -81.7*
O=C(NCc1ccncc1)Nc1ccc2c(c1)OCO2 | -64.3*
Clc1ccc2nc(N3CCCCC3)sc2c1 | -148.4*
CCOC(=O)c1[nH]c2c(c1-c1ccccc1)C(=O)CC(c1ccccc1)C2 (stereo not drawn) | -65.8*
CC(=O)c1ccc(NC(=O)C(C)OC(=O)c2ccc3c(c2)nc(C)n3-c2ccccc2)cc1 (stereo not drawn) | -91.0*
N#C/C(=C/c1ccco1)c1nc2ccccc2s1 | -281.8*
Cc1ccc2oc(C(=O)NCCCN3CCOCC3)c(C)c2c1 | -95.4*
COc1ccc(C2=NN(CN3C(=O)C(=O)c4ccccc43)C(c3ccc(C)cc3)C2)cc1 (stereo not drawn) | -115.9*
C(=N\Nc1ccccn1)/c1c[nH]c2ccccc12 | -114.4*
COc1ccc(-c2nnc(SCC(=O)c3ccc[nH]3)n2-c2ccccc2)cc1 | -70.2*
C/C(=N\Nc1ccc(F)cc1F)c1cccs1 | -87.6*
O=C(/C=C/c1ccc(Cl)cc1)N1CCOCC1 | -75.6*
Cc1ccc2cc(CCNC(=O)c3cccs3)c(=O)[nH]c2c1C | -190.1*
CC1(C)Cc2c(sc3nc(-c4cc5ccccc5o4)n(N)c(=O)c23)CO1 | -202.9*
Cc1cccc(C(=O)N[C@H](C(=O)Nc2nc3ccccc3[nH]2)C(C)C)c1 | 96.1
Cn1c(N)c(-c2nc3cccnc3n2C)sc1=S | -95.2*
COc1ccc(NC(=O)c2cc(-c3cc(C)ccc3O)n[nH]2)cc1Cl | -72.5*
CC(C)(C)C(=O)Nc1ccc(N=Nc2ccccc2)cc1 | 79.4
COc1cc(/C=C/C(=O)CC(=O)/C=C/c2ccc(O)c(OC)c2)ccc1O | -84.7*
Cc1ccc(NC(=S)NC(=O)C2CCC2)cc1C | -95.4*
Cc1nc2ccccc2n1/N=C/c1ccc([N+](=O)[O-])o1 | -172.4*
Cc1ccc(NC(=O)NC2=NN(c3ccccc3)C(=O)/C2=C2/CCCN2C)cc1 | -62.7*
SMILES | aSyn 5UTR act
C/C(=N\NC(=O)c1cc2ccccc2cc1O)c1ccccn1 | 87.9
CC(C)[C@H](NC(=O)c1cccc(S(=O)(=O)N2CCOCC2)c1)C(=O)Nc1nc2ccccc2s1 | -71.5*
CC(=Nc1ccc(O)cc1)c1sc2ccccc2c1O | -186.7*
O=C(NCCc1ccc(O)cc1)c1ccc(Cl)cc1 | -121.3*
O=C(NCc1ccncc1)C(=O)Nc1nc2ccccc2s1 | -71.6*
O=C(N/N=C\c1cc(Cl)ccc1O)c1ccc(S(=O)(=O)N2CCCCC2)cc1 | 112.5
Cc1cc(N2CCOCC2)nc2cc(O)ccc12 | -136.4*
Fc1ccccc1CSc1nnnn1-c1ccc2c(c1)OCO2 | -65.2*
Cc1cccc(-n2cc(-c3ccccc3)[nH]c2=S)c1 | -108.1*
CC(C)CCNC(=O)/C=C/c1ccc(Br)cc1 | -64.1*
CC1Sc2n(c3ccccc3[n+]2C)N=C1c1ccccc1 (stereo not drawn) | -63.3*
CCc1ccc(OCc2ccc(C(=O)OC)o2)cc1 | -219.7*
C=CCOc1ccc(NC(=O)C(=O)NCCCn2ccnc2)cc1 | 51.0
Oc1[nH]c2ccccc2c1N=Nc1ccc(F)cc1 | -171.3*
COc1ccc(/C=C2\CCCC(C(=O)C(F)(F)F)=C2O)cc1OC | -69.1*
COc1ccc(NC(=S)Nc2cc(C)ccn2)c(OC)c1 | -243.3*
Cc1cc(C)c2c(=O)n(-c3ccccc3)[nH]c2n1 | -72.5*
Cc1cccc(NC(=O)Cc2c(F)cccc2Cl)n1 | -103.2*
O=C1CCC/C(=N/NC(=O)c2sc3ccccc3c2Cl)C1 | -89.7*
CCCCOC(=O)Nc1cccc(C(=O)OCC)c1 | -68.0*
COC(=O)c1sccc1NC(=O)COc1ccccc1Cl | -132.0*
Cc1cccc(NC(=O)c2ccccc2O)c1C | -173.9*
O=C(COc1ccccc1N1C(=O)c2ccccc2C1=O)c1ccc(Cl)cc1 | -86.9*
CCc1ccc2c(c1)/C(=N/N(C)C(=S)NC)C(=O)N2 | -70.9*
O=C(Nc1ccc(F)cc1F)c1csc(-c2ccccc2)n1 | -95.3*
SMILES | aSyn 5UTR act
COc1ccc2[nH]c(=O)c(CNc3ccccc3C)cc2c1 | -93.8*
COc1ccc2cnn(-c3ccc(OC(F)(F)Cl)cc3)c(=O)c2c1OC | -70.4*
O=C(NCc1ccccc1)c1cccc(COc2ccc(Cl)cc2)c1 | -162.2*
Nc1ccccc1C#Cc1ccc2[nH]ccc2c1 | -174.5*
[O-]/C(=C(\C(=S)Nc1cccc2ccccc12)[n+]1ccccc1)c1ccc(Cl)s1 | -63.3*
CCOC(=O)c1c(C)[nH]c(C(=O)OCC(=O)Nc2sccc2C(N)=O)c1C | -118.6*
COc1cc(/C=N/NC(=S)NC2CC3CC2C2C=CCC32)ccc1O (stereo not drawn) | -116.1*
Cc1ccc(CSc2nccc(-c3c(C)nc4ccccn34)n2)cc1 | -69.7*
CCCn1nnc(NC(=O)c2ccc(-c3ccccc3)cc2)n1 | -217.6*
COc1cccc(C(=O)Nc2nc3ccccc3[nH]2)c1 | 62.6
COc1cc(/C=N/Nc2ccccn2)ccc1O | -90.7*
COc1cc(NC(=O)C(C)C)ccc1NC(=O)c1cc2ccccc2o1 | -166.3*

Source: PubChem BioAssay (Broad Institute)
